Compound activity from PubChem BioAssay.
KB-V1 MDR tox = kills drug-selected multidrug resistant KB-V1 cells; KB-V1 MDR cells viability, CellTiter-Glo, 72 h; AID 1347076; 400,000 compounds, 3.4% hits; Potency, µM (titrated, usually from 46.1 µM), usual class: cytotoxic; note: % is set by controls: 0 for no effect and ±100 for the full control effect; nearly all actives have a fitted effect of over 60% in size
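Drug-selected KB-V1 cells, grown in DMEM lacking phenol red with 10% FBS, receive compound titrations; after three days at 37 degrees C, surviving cell ATP is quantified by CellTiter-Glo luminescence and responses normalized and curve-fitted.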
TSG101-PTAP inh = blocks PTAP/TSG101 interaction to inhibit HIV-1 budding; Q99816; Fluorescence polarization, FITC-PTAP peptide / Tsg101 binding; Potency, µM (highest dose often 115 µM), for inactives: at the top dose activity change, negative = inhibition, most hits filed as inhibitors; 340,000 tested, under 10 active; AID 493005; active = well fitted inhibition curve with a large enough effect in the main read-out, with a control signal flat, not every such curve was filed as active; inconclusive = small, poorly fitted or top-dose-only effect, or effect the other way, or a change in a side signal; inactive = no such curve, though single readings can be large or run the other way; note: % of control where 0% means no effect
Target sequence (Q99816 whole entry, looked up): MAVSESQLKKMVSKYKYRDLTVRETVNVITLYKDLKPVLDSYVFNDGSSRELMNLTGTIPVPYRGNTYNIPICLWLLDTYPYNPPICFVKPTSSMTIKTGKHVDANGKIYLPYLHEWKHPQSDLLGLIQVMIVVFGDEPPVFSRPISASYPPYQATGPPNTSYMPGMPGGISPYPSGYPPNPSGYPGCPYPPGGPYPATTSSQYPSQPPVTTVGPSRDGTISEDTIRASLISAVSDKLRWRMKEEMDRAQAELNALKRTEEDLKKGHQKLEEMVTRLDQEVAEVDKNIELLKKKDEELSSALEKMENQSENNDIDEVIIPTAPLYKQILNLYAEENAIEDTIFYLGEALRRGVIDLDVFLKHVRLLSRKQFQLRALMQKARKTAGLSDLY
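Fluorescence anisotropy tracks displacement of a FITC-tagged PTAP peptide (50 nM) from the Tsg101 binding domain (10 uM), following a 20 min room-temperature incubation at pH 7.5.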
MCF10A rerep = inducers of DNA re-replication in MCF 10A breast cells | MCF 10A DNA re-replication, Hoechst nuclear intensity, 48 h | Potency, µM (series often up to 46.1 µM), inactives show at the top dose activity, positive = re-replication, hits mostly activators | 350,000 compounds, 2.9% hits; note: % of control where 0% means no effect; nearly all actives have a fitted effect of over 50% in size
RGS4 inhibitor = human RGS4 inhibition; Transcreener GDP fluorescence polarization, RGS4-accelerated GTP hydrolysis; Potency, µM (series often up to 114 µM), for the others: at the highest dose activity change, negative = inhibition, actives largely listed as inhibitors; 390,000 compounds, 0.039% hits; AID 504845; note: % is set by controls: 0 for no effect and ±100 for the full control effect; nearly all actives have a fitted effect of over 75% in size
Target sequence (P49798 whole entry, looked up): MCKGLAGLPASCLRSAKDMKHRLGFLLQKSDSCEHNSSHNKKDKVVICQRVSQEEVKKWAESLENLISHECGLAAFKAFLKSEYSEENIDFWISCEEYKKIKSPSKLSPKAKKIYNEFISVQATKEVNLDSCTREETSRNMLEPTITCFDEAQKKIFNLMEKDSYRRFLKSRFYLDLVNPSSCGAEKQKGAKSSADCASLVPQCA
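MLSMR compounds (23 nl, pin-transferred) preincubated 10 min at room temperature with a 500nM (2x) first reagent, then RGS4 at 900nM (2x) plus Transcreener GDP mix added; fluorescence polarization (620/688 nm) read before and after 90 min at 30 °C.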
KB-3-1 tox = kills parental KB-3-1 adenocarcinoma cells; 400,000 compounds, 1.4% hits; KB-3-1 viability, CellTiter-Glo ATP luminescence, 72 h; Potency, µM (titrated, usually from 46.1 µM), most hits filed as cytotoxic; note: % is set by controls: 0 for no effect and ±100 for the full control effect; nearly all actives have a fitted effect of over 60% in size
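Using CellTiter-Glo luminescence, growth of non-resistant KB-3-1 adenocarcinoma cells is assessed 72 h after pin-tool compound addition at 37 °C. Normalized responses across the concentration series yield fitted curves.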
SW480 rerep = induces DNA re-replication in SW480 colon adenocarcinoma cells | SW480 DNA re-replication, Hoechst DNA content imaging, 48 h | Potency, µM (doses to about 46.1 µM), without a hit: top-dose re-replication activation, usual class: activators | 340,000 compounds, 1.8% hits | AID 624297; note: % of control where 0% means no effect; nearly all actives have a fitted effect of over 55% in size
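First, 250 cells per well were seeded. Next, compound or vehicle (23 nL) was pinned in, plates sat 48 hr at 37 C. Finally Hoechst was added for 40 min before fluorescence scanning.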
Numbers without * were called inactive; i = inactive; u = inconclusive; x = no result shown; ! = repeats disagree; [ ] = remark or other dose. The list is not random: actives were taken first. Their share in the collection is about 6.6%. Unless noted, calls come from the whole dose curve; as a rule, active = well fitted curve in the direction sought with a large enough effect; inconclusive = small, poorly fitted or top-dose-only effect, or another doubt; inactive = no such curve, though single readings can be large; an effect the other way counts as inactive or inconclusive. Potency is the fitted concentration of half-maximal effect.

SMILES | KB-V1 MDR tox | TSG101-PTAP inh | MCF10A rerep | RGS4 inhibitor | KB-3-1 tox | SW480 rerep
Cc1ccc(Cn2ccn(CC(=O)Nc3ccccc3C(F)(F)F)c(=O)c2=O)cc1 | x | x | x | -19% | x | x
Cc1ccc(CNC(=O)c2nn(C)c(C)c2[N+](=O)[O-])cc1 | i | 0% | -72% | -15% | i | 0.52µM*
COc1ccc(NC(=O)c2cc3ccccn3n2)cc1 | u | -4% | 10% | 3% | i | -4%
CCCCCCCC(=O)N/N=C/c1ccc(Br)cc1 | i | -7% | 7.3µM* | -6% | i | 18%
Cc1cc2c(cc1C)C(c1cc(Br)ccc1F)CC(=O)N2 (stereo not given) | 13µM* | 0% | 7.3µM* | -6% | 8.2µM* | u
Cc1ccc(/C=C/C(=O)c2ccc([N+](=O)[O-])o2)cc1 | u | -2% | 3.3µM* | -30% | i | 1.5µM*
COc1cc(NC(=O)c2cccs2)c(C(=O)OCC(=O)NC(=O)NCc2ccccc2)cc1OC | i | 3% | 15µM* | 1% | i | 23%
COc1cc(C2Nc3ccccc3C(=O)N2c2ccccc2)c(Br)cc1OCC(=O)O (stereo not given) | i | -4% | -6% | 29% | i | 23µM*
CCOC(=O)c1ccc(NS(=O)(=O)c2ccc(Br)s2)cc1 | i | x | x | -4% | i | x
COc1ccc2c(c1)Cc1sc(NC(=O)c3ccc(Cl)cc3)nc1-2 | x | x | x | -44% | x | x
O=C(NCc1ccc(Cl)cc1)c1ccc(CSCc2cccc(Cl)c2)o1 | i | x | x | -3% | i | x
C/C(=N\NC(=O)c1ccc(OC2CCCC2)cc1)c1ccc(O)cc1 | u | -2% | u | 22% | 3.7µM* | 9%
COc1ccc(NC(=O)Cn2c(=O)n(-c3ccccc3)c(=O)c3c4c(sc32)CCCC4)cc1 | i | x | x | 10% | i | x
COCCNC(=O)c1cnn2c(C(F)(F)F)cc(-c3ccc4c(c3)OCO4)nc12 | 2.1µM* | -4% | u | -22% | i | -1%
CCc1c(O)nc(SCC(=O)Nc2ccccc2)n(-c2ccccc2)c1=O | i | -7% | 3.7µM* | 7% | i | 21µM*
CC(=O)c1ccc(-c2cnc3c(NC=O)cc(-c4ccc(N5CCN(C)CC5)cc4)cn23)cc1 | i | x | x | x | i | x
COc1ccc(/C=C/C(=O)c2cc(F)ccc2OC(=O)c2ccccc2C)cc1OC | i | -2% | 1.2µM* | -7% | u | 1.2µM*
Cc1ccccc1C(=O)NC1(C(F)(F)F)N=C(c2ccccc2)N(C2CCCCC2)C1=O (stereo not given) | i | x | x | -1% | i | x
CCc1ccc(NC(=O)Cn2c(-c3cncs3)nc3ccccc32)cc1 | x | x | x | 7% | x | x
COc1ccccc1Nc1ncnc2c1c(C)c(C)n2CCCN(C)C | i | 0% | u | 15% | i | 21µM*
O=C1OC(C(=O)O)Cc2ccccc21 (stereo not given) | i | -2% | 18µM* | -4% | i | u
Cc1cc(=O)n(Cc2cccc(Cl)c2)c2c1c(C)nn2C | i | x | x | -7% | i | x
CC(=O)c1cccc(NC(=O)c2noc3c2CCCC3)c1 | u | x | x | -22% | i | x
CC(=O)OC[C@H]1O[C@@H](Oc2cc3ccc(=O)oc3cc2OC(C)=O)[C@H](OC(C)=O)[C@@H](OC(C)=O)[C@@H]1OC(C)=O | i | -8% | -65% | -7% | i | 21µM*
O=C(CCCn1c(=O)c2ccccc2n(Cc2ccc(F)cc2Cl)c1=O)NCCc1ccc(Cl)cc1 | i | x | x | 10% | i | x
SMILES | KB-V1 MDR tox | TSG101-PTAP inh | MCF10A rerep | RGS4 inhibitor | KB-3-1 tox | SW480 rerep
CCCn1c(NCc2cccc(OC)c2O)nc2ccccc21 | 8.2µM* | -1% | -1% | 7%[11.4 µM] | i | 2%
Cc1cccc(NC(=O)c2cc(NC(=O)c3ccco3)ccc2N2CCCCC2)c1 | i | -2% | 12µM* | -23% | i | 16%
CCC(=O)NC(C)c1cc(Cl)c2cccnc2c1O (stereo not given) | i | x | u | 0% | 8.2µM* | u
COc1cccc(C(=O)Nc2nc(-c3nnn(-c4ccccc4C(F)(F)F)c3C)ns2)c1 | i | x | x | 8% | u | x
O=C(O)CCCCCN1C(=O)c2ccc(C(=O)O)cc2C1=O | i | -10% | 15µM* | 1% | i | -25%
Cc1ccc(C(=O)c2c(C)oc3c2C(=O)C(=O)c2ccccc2-3)cc1 | 5.2µM* | -3% | 18µM* | u | u | 13µM*
O=C(Nc1nccs1)c1ccc(S(=O)(=O)NCc2cccs2)cc1 | 18µM* | -5% | u | -1% | i | 28%
COc1ccc(C2CC(c3cccs3)=NN2S(C)(=O)=O)cc1 (stereo not given) | i | -3% | -1% | 9% | i | 6%
COc1ccc(C(=O)C[n+]2ccc(Cl)c3ccc(Cl)cc32)cc1 | i | x | x | x | i | x
CCOC(=O)C1CCCN(C(=O)c2ccc(NC(=O)c3nsc4ccccc34)cc2)C1 (stereo not given) | i | x | x | 21% | i | x
COc1ccc([C@H]2CC(=O)C=C(c3ccc(OC)c(F)c3)C2)cc1 | i | -1% | -30% | 2% | i | -5%
COc1ccc(-n2nnnc2S(=O)(=O)CC(=O)N2CCCCC2)cc1 | u | -2% | 7.3µM* | -35% | 21µM* | 16%
O=C(CN1CCN(c2ccc(Cl)cc2)CC1)Nc1ccc(F)cc1 | 21µM* | 0% | 2% | 16% | u | -1%
N#CC(c1ccc(Cl)cc1)c1c(Cl)cc(-n2ncc(=O)[nH]c2=O)cc1Cl (stereo not given) | x | x | u | x | x | -3%
COc1cccc(/C=N/Nc2ncnc3scc(-c4ccccc4)c23)c1O | u | 1% | 13µM* | -16% | u | u
CN(c1ccc(C(=O)N2CCOCC2)cc1)S(=O)(=O)c1ccc(Cl)cc1 | x | -3% | 3% | -15% | x | 9%
